miR122 inh: activators of miR-122 sensor in Huh7 cells; Huh7 psiCHECK-miR122 Renilla luciferase sensor, 48 h; activation, % at 12.5 µM; 0.14% of 340,000 active;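 active = mean activation of 30% or more, with every replicate also reaching 30%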;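 also: 0% = median of neutral control wells and 100% = median of positive control wells; higher luciferase signal means stronger suppression of miR-122 activity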
* hit, by the source's call. Only a selection was taken, and hits are over-represented in it overall.

SMILES	miR122 inh
Cc1ccc(S(=O)(=O)c2ccc([N+](=O)[O-])cn2)cc1	32.8*
COc1cccc(NC(=O)N(C)C[C@H]2Oc3cc(C#Cc4ccccc4)ccc3S(=O)(=O)N([C@H](C)CO)C[C@@H]2C)c1	-19.2
C[C@@H]1CN([C@@H](C)CO)S(=O)(=O)c2ccc(C#Cc3ccncc3)cc2O[C@@H]1CN(C)C(=O)Nc1ccc2c(c1)OCO2	43.2*
CN1C(=O)c2cc(NC(=O)c3cccs3)ccc2OC[C@@H]2O[C@@H](CC(=O)NCCN3CCCCC3)CC[C@H]21	83.3*
C[C@@H]1CN([C@@H](C)CO)S(=O)(=O)c2ccc(C#Cc3cccc(F)c3)cc2O[C@H]1CN(C)C(=O)CN1CCOCC1	-2.1
COCC#Cc1cnc2c(c1)C(=O)N([C@H](C)CO)C[C@H](C)[C@@H](CN(C)C(=O)Nc1ccc(OC)cc1)O2	1.9
Cc1ccccc1-c1ccc2c(c1)O[C@H](CN(C)C(=O)Nc1ccccc1)[C@H](C)CN([C@H](C)CO)S2(=O)=O	-16.3
COCC(=O)N(C)C[C@H]1Oc2cc(-c3ccccc3)ccc2S(=O)(=O)N([C@H](C)CO)C[C@H]1C	8.1
CCc1ccc(NC(=O)CN2CCc3ccccc3C2)cc1	-264.8
COc1ccc(NC(=O)N(C)C[C@H]2Oc3ncc(C4=CCCC4)cc3C(=O)N([C@@H](C)CO)C[C@@H]2C)cc1	1.7
C[C@H](CO)N1C[C@H](C)[C@@H](CN(C)C(=O)CC2CC2)Oc2cc(C#CCC3CCCC3)ccc2S1(=O)=O	-48.7
CCC(=O)N(C)C[C@@H]1Oc2ncc(C#C[C@@H](C)O)cc2C(=O)N([C@@H](C)CO)C[C@@H]1C	-0.3
C[C@H]1CN([C@@H](C)CO)C(=O)c2cc(C#Cc3cccc(F)c3)cnc2O[C@H]1CN(C)C(=O)C1CC1	6.8
FC(F)(F)c1cnc(N2CCCN(C(=S)Nc3ccccc3)CC2)c(Cl)c1	37.1*
CN1C(=O)c2cc(NC(=O)C3CC3)ccc2OC[C@@H]2O[C@H](CC(=O)NCCN3CCCC3)CC[C@H]21	45.0*
C[C@H]1CN([C@@H](C)CO)C(=O)c2cc(-c3ccc(C#N)cc3)cnc2O[C@H]1CN(C)C(=O)Nc1ccc(C(F)(F)F)cc1	37.0*
CCC(=O)N(C)C[C@@H]1Oc2ncc(C#C[C@H](C)O)cc2C(=O)N([C@@H](C)CO)C[C@H]1C	-0.7
C[C@H]1CN([C@@H](C)CO)C(=O)c2cc(-c3cccc(F)c3)cnc2O[C@H]1CN(C)Cc1ccncc1	3.3
C/C=C/c1cnc2c(c1)C(=O)N([C@@H](C)CO)C[C@H](C)[C@H](CN(C)C(=O)Cc1cccnc1)O2	-0.6
CO[C@H]1CN(C)C(=O)c2cc(NC(=O)Nc3ccccc3)ccc2OC[C@H](C)NC[C@@H]1C	0.5
COCC#Cc1cnc2c(c1)C(=O)N([C@@H](C)CO)C[C@@H](C)[C@H](CN(C)S(=O)(=O)c1cccc(OC)c1)O2	0.7
CC(=O)N(C)C[C@H]1Oc2cc(C#CC3CCCCC3)ccc2S(=O)(=O)N([C@H](C)CO)C[C@@H]1C	-19.6
C[C@@H]1CN([C@@H](C)CO)S(=O)(=O)c2ccc(-c3cccnc3)cc2O[C@@H]1CN(C)Cc1ccccn1	2.4
CCS(=O)(=O)Nc1ccc2c(c1)C(=O)N(C)C[C@@H](OC)[C@H](C)CN[C@@H](C)CO2	-1.0
C[C@H]1CN([C@@H](C)CO)C(=O)c2cc(C#Cc3cccnc3)cnc2O[C@@H]1CN(C)S(C)(=O)=O	-1.4
CNC(=O)c1nnsc1S(=O)(=O)c1ccc(Cl)cc1	30.9*
Cc1c(NC(=O)NC2CCCCC2)cccc1[N+](=O)[O-]	-157.2
C/C=C/c1ccc2c(c1)O[C@H](CN(C)C(=O)CC1CC1)[C@@H](C)CN([C@@H](C)CO)S2(=O)=O	-4.0
CCCNC(=O)N(C)C[C@@H]1Oc2ncc(C#CCC3CCCC3)cc2C(=O)N([C@@H](C)CO)C[C@H]1C	-2.6

Screening results as filed in PubChem BioAssay.
